PMC5540273 (PLoS ONE, 2017)

Columns and labels:
Settings in all cases: concentration: 1 μM, replicates: in singlicate; n = 1
CSF1R-autoinhibited = test system: CSF1R-autoinhibited
CSF1R = test system: CSF1R
CSK = test system: CSK
CSNK1A1L = test system: CSNK1A1L
CSNK1A1 = test system: CSNK1A1
CSNK1D = test system: CSNK1D
CSNK1E = test system: CSNK1E
CSNK1G1 = test system: CSNK1G1
CSNK1G2 = test system: CSNK1G2
CSNK1G3 = test system: CSNK1G3
CSNK2A1 = test system: CSNK2A1
CSNK2A2 = test system: CSNK2A2
CTK = test system: T1, CTK
T1 construct: gene MATK

DAPK1 = test system: DAPK1
DAPK2 = test system: DAPK2
DAPK3 = test system: DAPK3
DCAMKL1 = test system: T2, DCAMKL1
T2 construct: gene DCLK1

DCAMKL2 = test system: T3, DCAMKL2
T3 construct: gene DCLK2

DCAMKL3 = test system: T4, DCAMKL3
T4 construct: gene DCLK3

DDR1 = test system: DDR1
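Further: KINOMEscan kinase panel screen.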

| Compound | %Inh (CSF1R-autoinhibited) [%] | %Inh (CSF1R) [%] | %Inh (CSK) [%] | %Inh (CSNK1A1L) [%] | %Inh (CSNK1A1) [%] | %Inh (CSNK1D) [%] | %Inh (CSNK1E) [%] | %Inh (CSNK1G1) [%] | %Inh (CSNK1G2) [%] | %Inh (CSNK1G3) [%] | %Inh (CSNK2A1) [%] | %Inh (CSNK2A2) [%] | %Inh (CTK) [%] | %Inh (DAPK1) [%] | %Inh (DAPK2) [%] | %Inh (DAPK3) [%] | %Inh (DCAMKL1) [%] | %Inh (DCAMKL2) [%] | %Inh (DCAMKL3) [%] | %Inh (DDR1) [%] |
| --- | --- | --- | --- | --- | --- | --- | --- | --- | --- | --- | --- | --- | --- | --- | --- | --- | --- | --- | --- | --- |
| O=C(NCCCN1CCCC1=O)c1cnc(NCc2cc(Cl)ccc2Cl)nc1NC1CCNCC1 | 1 | 100 | 0 | 1 | 36 | 28 | 87 | 1 | 0 | 0 | 0 | 7 | 5 | 14 | 0 | 0 | 17 | 12 | 0 | 0 |
| CC(C)N1CCC(n2cnc(-c3ccc(F)cc3)c2-c2ccnc(N)n2)CC1 [SB-223132] | 0 | 0 | 0 | 31 | 93.1 | 96.4 | 98.8 | 2 | 3 | 6 | 0 | 0 | 0 | 26 | 0 | 17 | 22 | 4 | 20 | 46 |
| COC(=O)c1c(-c2ccccc2)c2cc(Cl)ccc2c(=O)n1Cc1ccc(S(C)(=O)=O)cc1 | 6 | 23 | 0 | 0 | 21 | 0 | 3 | 100 | 0 | 0 | 3 | 35 | 3 | 21 | 0 | 0 | 5 | 1 | 4 | 51 |
| C[C@@H]1CCN(C(=O)CO)C[C@@H]1N(C)c1ncnc2[nH]ccc12 | 19 | 8 | 21 | 0 | 33 | 6 | 0 | 0 | 0 | 10 | 0 | 0 | 14 | 2 | 7 | 10 | 6 | 0 | 90 | 0 |
| Cc1ccc(O)cc1Nc1cc(C(F)(F)F)nc2ccc(-c3ccncc3)cc12 [GW630823] | 0 | 3 | 0 | 23 | 4 | 15 | 0 | 6 | 1 | 5 | 0 | 2 | 2 | 16 | 17 | 11 | 25 | 0 | 15 | 40 |
| CC(C)(C)c1ccc(-n2cnc3c(N)ncnc32)cc1 [SKF-97263] | 0 | 58 | 0 | 17 | 40 | 3 | 18 | 6 | 13 | 25 | 18 | 0 | 0 | 0 | 0 | 0 | 0 | 12 | 0 | 27 |
| O=c1cc(N2CCOCC2)nc2n(Cc3cccc(Cl)c3)ccn12 [GSK2296823] | 0 | 1 | 0 | 12 | 42 | 19 | 34 | 10 | 0 | 23 | 0 | 0 | 22 | 0 | 0 | 7 | 17 | 12 | 0 | 21 |
| Cn1cc(-c2ccc3c(c2)CCN3C(=O)Cc2cccc(C(F)(F)F)c2)c2c(N)ncnc21 [GSK2606414] | 0 | 6 | 0 | 14 | 0 | 8 | 0 | 0 | 0 | 17 | 1 | 1 | 18 | 3 | 0 | 89 | 8 | 0 | 0 | 99.7 |
| Oc1ccc2ncnc(Nc3ccc(OCc4ccccc4)cc3)c2c1 [GI262866] | 0 | 2 | 0 | 0 | 8 | 4 | 30 | 0 | 17 | 38 | 26 | 10 | 3 | 0 | 0 | 0 | 0 | 0 | 0 | 7 |
| Nc1nc(-c2ccc3c(N)n[nH]c3c2)cc(N2CCCCC2)n1 [GSK2228768] | 0 | 1 | 0 | 1 | 0 | 11 | 0 | 0 | 0 | 4 | 0 | 12 | 0 | 3 | 0 | 6 | 0 | 15 | 0 | 0 |
